# Laboratory results as given in PubChem BioAssay.
# Biological target: Focal adhesion kinase 1 (Homo sapiens) (UniProt Q05397)
# Assay: small-molecule microarray binders of FAK, primary screen, biochemical, 635/667 nm fluorescence, BSA, DTT (AID 1130);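 note: composite of spot emission at 667 nm and signal to noise over triplicate slides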
# Conditions: PTK2 binding, 635 nm fluorescence, higher = more signal
# Focal adhesion kinase 1 (Homo sapiens), sequence (Q05397 whole entry, looked up): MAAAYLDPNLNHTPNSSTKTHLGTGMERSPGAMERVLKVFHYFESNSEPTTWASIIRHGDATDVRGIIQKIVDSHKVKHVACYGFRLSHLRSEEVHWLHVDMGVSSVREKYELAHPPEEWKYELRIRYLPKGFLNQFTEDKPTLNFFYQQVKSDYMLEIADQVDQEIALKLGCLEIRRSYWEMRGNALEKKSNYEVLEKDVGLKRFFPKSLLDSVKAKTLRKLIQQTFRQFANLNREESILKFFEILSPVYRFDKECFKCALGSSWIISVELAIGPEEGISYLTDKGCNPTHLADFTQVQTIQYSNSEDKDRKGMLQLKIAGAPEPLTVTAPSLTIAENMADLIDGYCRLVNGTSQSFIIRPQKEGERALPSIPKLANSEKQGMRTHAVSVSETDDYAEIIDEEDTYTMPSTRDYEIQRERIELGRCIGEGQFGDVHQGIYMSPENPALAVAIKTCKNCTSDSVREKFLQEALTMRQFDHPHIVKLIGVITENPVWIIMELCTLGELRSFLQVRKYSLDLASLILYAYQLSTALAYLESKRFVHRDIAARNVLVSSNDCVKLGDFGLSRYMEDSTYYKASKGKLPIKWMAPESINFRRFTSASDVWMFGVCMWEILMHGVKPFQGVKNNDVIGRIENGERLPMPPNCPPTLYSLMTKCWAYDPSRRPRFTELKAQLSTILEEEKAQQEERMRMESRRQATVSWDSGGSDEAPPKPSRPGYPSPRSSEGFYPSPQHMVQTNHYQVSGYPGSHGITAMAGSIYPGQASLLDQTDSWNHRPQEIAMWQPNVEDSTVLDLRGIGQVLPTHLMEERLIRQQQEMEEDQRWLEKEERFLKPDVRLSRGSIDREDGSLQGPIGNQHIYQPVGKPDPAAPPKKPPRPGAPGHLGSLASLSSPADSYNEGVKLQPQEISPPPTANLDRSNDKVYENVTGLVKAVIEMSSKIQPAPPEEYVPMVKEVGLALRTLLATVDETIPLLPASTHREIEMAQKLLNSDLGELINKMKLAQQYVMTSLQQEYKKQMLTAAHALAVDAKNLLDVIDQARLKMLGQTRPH
row,SMILES,composite z-score
1,[N-]=[N+]=Nc1ccccc1C[C@]1(C(=O)NCC(O)CO)N=C(c2ccc(OCCCO)cc2)O[C@H]1c1ccccc1 (some centres not stated),0.0141
2,[N-]=[N+]=NCc1ccccc1C[C@@]1(C(=O)NCC(O)CO)N=C(c2ccc(OCCCO)cc2)O[C@@H]1c1ccccc1 (some centres not stated),-0.225
3,C=CCN1C(=O)[C@]2(O[C@H](CCO)[C@@H]([Si](C)(C)c3ccc(OC)cc3)[C@@H]2C)c2cc(N(C=O)c3ccccc3)ccc21,-0.0453
4,Cc1ccc(S(=O)(=O)N2C[C@@H](C(=O)O)[C@H](Sc3ccccc3)C[C@H]2c2ccccc2)cc1,1.07
5,COC(=O)[C@]1(Cc2ccccc2)N=C(c2ccc(OCCCO)cc2)O[C@@H]1c1ccccc1N=[N+]=[N-],0.442
6,C=CC[C@]1(C(N)=O)N=C(c2ccc(OCCCO)cc2)O[C@H]1c1ccccc1,0.784
7,[N-]=[N+]=Nc1ccccc1[C@H]1OC(c2ccc(OCCCO)cc2)=N[C@@]1(Cc1ccccc1)C(=O)N1CCOCC1,0.68
8,O=C1NC(=O)C2C1C=CC(C(O)c1ccc(-c3ccccc3)s1)N2Nc1ccc(Cl)cc1Cl (configuration not stated),1.06
9,NCCCCCNC(=O)[C@H]1C[C@H]2C(=O)N3CCC[C@H]3C(=O)N2[C@H]1c1ccc(O)cc1,0.223
10,CC(=O)n1cc(C(O)C2C=CC3C(=O)NC(=O)C3N2Nc2ccccn2)c2ccccc21 (configuration not stated),1.74
11,CO[C@H]1O[C@H](CO)[C@@H](OC(=O)Nc2cccc(F)c2)[C@H](OC(=O)Nc2ccccc2)[C@H]1OC(=O)Nc1ccccc1,0.656
12,CO[C@H]1O[C@H](CO)[C@@H](OC(=O)Nc2ccccc2-c2ccccc2)[C@H](OC(=O)Nc2ccccc2-c2ccccc2)[C@@H]1OC(=O)Nc1ccccc1-c1ccccc1,0.993
13,O=C(NCc1ccccc1)[C@@H]1c2ccccc2C(=O)N(C2Cc3ccccc3C2)[C@H]1c1ccc(CO)cc1,0.166
14,O=C1C2C=CC(C(O)c3ccc(-c4ccccc4)s3)N(Nc3ccccc3)C2C(=O)N1c1ccccc1 (configuration not stated),0.473
15,Cc1c(NC(=O)/C(C#N)=C/c2cccc([N+](=O)[O-])c2)c(=O)n(-c2ccccc2)n1C,-0.148
16,O=C1C2C=CC(C(O)c3c(F)cccc3Cl)N(Nc3ccccc3F)C2C(=O)N1c1ccccc1 (configuration not stated),0.631
17,NCCCCCCNC(=O)[C@H]1C[C@H]2C(=O)N[C@@H](Cc3ccccc3)C(=O)N2[C@H]1c1cccc(OCCO)c1,0.376
18,CN(C)CCCC[C@@H]1NC(=O)[C@H]2C[C@@H](C(=O)NCCCCCN)[C@@H](c3cccc(OCCO)c3)N2C1=O,0.297
19,O=C(NCCN1CCOCC1)[C@@H]1c2ccccc2C(=O)N(Cc2cc(C(F)(F)F)cc(C(F)(F)F)c2)[C@H]1c1ccc(CO)cc1,0.31
20,COc1ccc([Si](C)(C)[C@@H]2[C@@H](CC(=O)N3Cc4ccccc4C[C@H]3CO)O[C@]3(C(=O)N(Cc4cccc(N5CCC5=O)c4)c4ccccc43)[C@H]2C)cc1,0.366
21,CN1C(=O)C2C=CC(C(O)c3c(F)cccc3Cl)N(NC(=O)OC(C)(C)C)C2C1=O (configuration not stated),0.427
22,O=C1OCCC/C=C\[C@H]2OC34C=CCN(c5ccc6ccccc6c5)C(=O)[C@H]3N(CCCCCO)C(=O)[C@@H]4C12 (some centres not stated),-0.24
23,COc1ccc([Si](C)(C)[C@H]2[C@H](CC(=O)N3CCC[C@H]3CO)O[C@@]3(C(=O)N(Cc4cccc(N5CCOC5=O)c4)c4ccccc43)[C@@H]2C)cc1,0.266
24,COCC(=C=CC[C@H](O)c1cccc(OCCO)c1)CCO,-0.0436
25,C=CCC(OC(C)=O)[C@@H]1[C@@H](N(Cc2ccc(-c3cccc(C(F)(F)F)c3)o2)C(=O)c2cccc3ccccc23)c2cc(OCCCO)ccc2N1C(=O)Cc1ccc2ccccc2c1 (some centres not stated),0.172
26,COCCOC(=O)N1C(=O)[C@@]2(c3ccccc31)[C@H](C(=O)N1CCCCCCC1)[C@H]1C(=O)O[C@H](c3ccccc3)[C@H](c3ccccc3)N1[C@@H]2c1ccc(OCCO)cc1,4.71

# Tested on: Fibrinogen (Alexa647-labelled)
# Assay: fibrinogen binders on compound microarrays, profiling panel, artefact control for SMM control-protein annotation, biochemical, small-molecule microarray, 635/667 nm fluorescence (AID 1131);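 note: z-score merges 667 nm fluorescence with per-spot signal-to-noise over triplicate slides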
# Conditions: fibrinogen-A647 binding fluorescence, higher = more signal
row,SMILES,composite z-score
1,COC(=O)[C@@]1(Cc2ccc(OC)cc2)[C@H]2c3cc(C(=O)N4CCCC4)n(Cc4nc5ccccc5[nH]4)c3C[C@H]2CN1C(=O)c1ccccc1,1.05
2,COc1ccc(NC(=O)O[C@H]2[C@H](OC(=O)c3cc4ccccc4[nH]3)[C@@H](OC(=O)c3cc4ccccc4[nH]3)[C@@H](OC)O[C@@H]2CO)cc1,0.662
3,C=C(CCCC)C(=O)CC[C@@H](OC(C)=O)c1ccc(CO)o1,0.513
4,O=C1[C@H]2C=C(I)[C@H](C[C@@H]2OCCCCO)[C@@]12CO2,-0.327
5,COCCCNC(=O)[C@@]1(Cc2ccccc2)N=C(c2ccc(OCCCO)cc2)O[C@H]1c1ccccc1CN=[N+]=[N-],0.913
6,CN(C)CCCCCCNC(=O)[C@@H]1C[C@@H]2C(=O)N3CCC[C@H]3C(=O)N2[C@@H]1c1ccc(O)cc1,0.539
7,COc1ccc([C@H]2C[C@H]3C(Br)=C[C@@]2(CO)C(=O)[C@]32CO2)cc1,0.281
8,C=CCNC(=O)[C@@H]1[C@H]2C(=O)O[C@H](c3ccccc3)[C@H](c3ccccc3)N2[C@H](c2ccc(OCCO)cc2)[C@@]12C(=O)N(C(=O)OCCOC)c1ccc(C#CCNC(N)=O)cc12,0.82
9,CS(=O)(=O)CCOC(=O)C1=CC(CCCO)=CC(c2ccc(CN3CCCC3)cc2)N(Cc2cccc(OC(F)(F)F)c2)C=C1C(=O)OCCS(C)(=O)=O (configuration not stated),0.675
10,COCCOC(=O)N1C(=O)[C@@]2(c3cc(C#CC4(O)CCCCCC4)ccc31)[C@H](C(=O)Nc1nc3ccccc3s1)[C@H]1C(=O)O[C@H](c3ccccc3)[C@H](c3ccccc3)N1[C@@H]2c1ccc(OCCO)cc1,0.801
11,[N-]=[N+]=Nc1ccccc1C[C@]1(C(=O)NCC(O)CO)N=C(c2ccc(OCCCO)cc2)O[C@H]1c1ccccc1 (some centres not stated),0.942
12,[N-]=[N+]=NCc1ccccc1C[C@@]1(C(=O)NCC(O)CO)N=C(c2ccc(OCCCO)cc2)O[C@@H]1c1ccccc1 (some centres not stated),-0.513
13,C=CCN1C(=O)[C@]2(O[C@H](CCO)[C@@H]([Si](C)(C)c3ccc(OC)cc3)[C@@H]2C)c2cc(N(C=O)c3ccccc3)ccc21,-0.16
14,Cc1ccc(S(=O)(=O)N2C[C@@H](C(=O)O)[C@H](Sc3ccccc3)C[C@H]2c2ccccc2)cc1,1.06
15,COC(=O)[C@]1(Cc2ccccc2)N=C(c2ccc(OCCCO)cc2)O[C@@H]1c1ccccc1N=[N+]=[N-],0.863
16,C=CC[C@]1(C(N)=O)N=C(c2ccc(OCCCO)cc2)O[C@H]1c1ccccc1,0.691
17,[N-]=[N+]=Nc1ccccc1[C@H]1OC(c2ccc(OCCCO)cc2)=N[C@@]1(Cc1ccccc1)C(=O)N1CCOCC1,0.974
18,O=C1NC(=O)C2C1C=CC(C(O)c1ccc(-c3ccccc3)s1)N2Nc1ccc(Cl)cc1Cl (configuration not stated),0.934

row,SMILES,composite z-score
1,NCCCCCNC(=O)[C@H]1C[C@H]2C(=O)N3CCC[C@H]3C(=O)N2[C@H]1c1ccc(O)cc1,0.894
2,CC(=O)n1cc(C(O)C2C=CC3C(=O)NC(=O)C3N2Nc2ccccn2)c2ccccc21 (configuration not stated),0.0552
3,CO[C@H]1O[C@H](CO)[C@@H](OC(=O)Nc2cccc(F)c2)[C@H](OC(=O)Nc2ccccc2)[C@H]1OC(=O)Nc1ccccc1,0.993
4,CO[C@H]1O[C@H](CO)[C@@H](OC(=O)Nc2ccccc2-c2ccccc2)[C@H](OC(=O)Nc2ccccc2-c2ccccc2)[C@@H]1OC(=O)Nc1ccccc1-c1ccccc1,0.906
5,O=C(NCc1ccccc1)[C@@H]1c2ccccc2C(=O)N(C2Cc3ccccc3C2)[C@H]1c1ccc(CO)cc1,0.299
6,O=C1C2C=CC(C(O)c3ccc(-c4ccccc4)s3)N(Nc3ccccc3)C2C(=O)N1c1ccccc1 (configuration not stated),0.974
7,Cc1c(NC(=O)/C(C#N)=C/c2cccc([N+](=O)[O-])c2)c(=O)n(-c2ccccc2)n1C,0.985
8,O=C1C2C=CC(C(O)c3c(F)cccc3Cl)N(Nc3ccccc3F)C2C(=O)N1c1ccccc1 (configuration not stated),0.926
9,NCCCCCCNC(=O)[C@H]1C[C@H]2C(=O)N[C@@H](Cc3ccccc3)C(=O)N2[C@H]1c1cccc(OCCO)c1,0.72
10,CN(C)CCCC[C@@H]1NC(=O)[C@H]2C[C@@H](C(=O)NCCCCCN)[C@@H](c3cccc(OCCO)c3)N2C1=O,1.01
11,O=C(NCCN1CCOCC1)[C@@H]1c2ccccc2C(=O)N(Cc2cc(C(F)(F)F)cc(C(F)(F)F)c2)[C@H]1c1ccc(CO)cc1,-0.487
12,COc1ccc([Si](C)(C)[C@@H]2[C@@H](CC(=O)N3Cc4ccccc4C[C@H]3CO)O[C@]3(C(=O)N(Cc4cccc(N5CCC5=O)c4)c4ccccc43)[C@H]2C)cc1,0.357
13,CN1C(=O)C2C=CC(C(O)c3c(F)cccc3Cl)N(NC(=O)OC(C)(C)C)C2C1=O (configuration not stated),1.01
14,O=C1OCCC/C=C\[C@H]2OC34C=CCN(c5ccc6ccccc6c5)C(=O)[C@H]3N(CCCCCO)C(=O)[C@@H]4C12 (some centres not stated),-0.582
15,COc1ccc([Si](C)(C)[C@H]2[C@H](CC(=O)N3CCC[C@H]3CO)O[C@@]3(C(=O)N(Cc4cccc(N5CCOC5=O)c4)c4ccccc43)[C@@H]2C)cc1,0.405
16,COCC(=C=CC[C@H](O)c1cccc(OCCO)c1)CCO,-0.535
17,C=CCC(OC(C)=O)[C@@H]1[C@@H](N(Cc2ccc(-c3cccc(C(F)(F)F)c3)o2)C(=O)c2cccc3ccccc23)c2cc(OCCCO)ccc2N1C(=O)Cc1ccc2ccccc2c1 (some centres not stated),0.702
18,COCCOC(=O)N1C(=O)[C@@]2(c3ccccc31)[C@H](C(=O)N1CCCCCCC1)[C@H]1C(=O)O[C@H](c3ccccc3)[C@H](c3ccccc3)N1[C@@H]2c1ccc(OCCO)cc1,1.04
